The text below walks through data of PubChem BioAssay.

The source made the active and inactive calls.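 Rule for the calls, unless noted: active = compound that reduces growth-factor-driven endothelial tube area in a mixed cell culture, no cutoff stated; inactive = the rest.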

Assay [1] in a line: stimulators of nuclear beta-catenin in C2C12, primary screen, imaging, WNT3A-conditioned medium, mouse C2C12, NPC library (AID 1117326; in the data active = nuclear beta-catenin stimulation mostly above about 4.2%, no sharp cut-off; inactive = mostly below about 10%; note: reference of the scale not given here). The settings on record: stronger effect = higher value.
A short description of assay [2]: stimulators of insulin release from INS-1E, primary screen, cell-based, 5 mM glucose, NPC library (AID 1117329;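 active = compound raises insulin release from rat beta cells at 5 mM glucose, no numeric limit stated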; note: reference of the scale not given here). Particulars: rat INS-1E insulin secretion, at 10 µM, stronger effect = higher value.
Assay [3] in a line: growth inhibition of GSK3B-pretreated HCT116 cells – cell-based, CellTiter-Glo, 0.2 to 20 µM (AID 1117336;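 active = compounds lowering colon cancer cell viability after pretreatment blocking the GSK3B kinase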). The settings on record: HCT116 viability after GSK3B inhibitor, at 20 µM, stronger effect = higher value. For orientation: ATP-based viability assays read luminescence as a measure of living cells.
Assay [4] can be described thus: inhibition of endothelial tube formation, primary screen, imaging, VEGF stimulated, CD31 staining, tube area, NPC library (AID 1117340). Particulars: VEGF-stimulated ADSC/ECFC co-culture, at 10 µM, stronger effect = higher value.
Assay [5] is described as follows: glucagon-like peptide 1 release enhancers, primary assay, NCI-H716 cell line, NPC library (AID 1117341;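 active = compound raises GLP1 secretion from the human gut endocrine cells, with no numeric limit stated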; note: reference of the scale not given here). Particulars: NCI-H716 cells, at 10 µM, stronger effect = higher value.
A short description of assay [6]: HCT116 colon cancer cell growth inhibition, primary screen, CellTiter-Glo luminescence, NPC library (AID 1117342;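 active = compounds that lower survival of HCT116 colon cancer cells in the luminescence readout, no numeric limit stated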). The settings on record: at 20 µM (top of the series).
The nature of assay [7]: CellTiter-Glo luminescent readout of SW480 viability loss, NPC library primary (AID 1117343;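 active = compounds that lower viability of the colon cancer cells in the luminescence readout, with no numeric limit stated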). Particulars: CellTiter-Glo luminescence; at 20 µM (top of the series).
Assay [8] is described as follows: decreased DLD-1 cellular survival, CellTiter-Glo luminescent readout, NPC compound collection, primary HTS (AID 1117346;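 active = compounds that lower survival of DLD-1 colon cancer cells in the luminescence readout, no cutoff given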). Particulars: DLD-1 viability, CellTiter-Glo luminescence; at 20 µM (top of the series).

As for `CCCCCOc1ccccc1/C(=C\SC)n1ccnc1`, the nuclear beta-catenin stimulation in assay [1] (at 10 µM) is 0.8% (inactive); in assay [1] (stimulation, at 2 µM), -0.3%. Moreover, the insulin secretion stimulation in assay [2] is 3.4% (inactive). Besides, the viability decrease in assay [3] is -71.1% (inactive). Moreover, in assay [4], the tube area decrease is 30.4% (inactive). Also, in assay [5], the GLP1 secretion stimulation is 3.8% (inactive). Besides, the inhibition of viability in assay [6] is 61.1% (active). Besides, the viability decrease (inhibition) in assay [7] is 79.6% (active); in assay [8], 99.5% (active).
Consider `C[C@@H]1CCC[C@H](C)N1CCCC(O)(c1ccccc1)c1ccccn1` (stereo partly specified), for which the nuclear beta-catenin stimulation is 1% (inactive) in assay [1] (at 10 µM) and 0% in assay [1] (stimulation, at 2 µM). The insulin secretion stimulation in assay [2] was 2.6% (inactive). Also, the viability decrease in assay [3] is -50.8% (inactive). The tube area decrease in assay [4] is 12.8% (inactive). In addition, the GLP1 secretion stimulation in assay [5] was 1.3% (inactive). In assay [6], the inhibition of viability is -3.7% (inactive). For the same molecule, the viability decrease (inhibition) in assay [7] is 14.7% (inactive); in assay [8], -14.8% (inactive).
Consider `CC(=O)N/N=C/c1ccc([N+](=O)[O-])o1`, for which the nuclear beta-catenin stimulation is 9.9% (inactive) in assay [1] (at 10 µM) and -0.2% in assay [1] (stimulation, at 2 µM). For the same molecule, in assay [2], the insulin secretion stimulation is -3.3% (inactive). For the same molecule, the viability decrease in assay [3] is 16.4% (inactive). The tube area decrease in assay [4] was 20.9% (inactive). Further, in assay [5], the GLP1 secretion stimulation is 5.7% (inactive). In assay [6], the inhibition of viability was 9% (inactive). Besides, the viability decrease (inhibition) is 104% (active) in assay [7] and 80.5% (active) in assay [8].
Take `COc1ccc2cc1Oc1cc3c(cc1OC)CC[N+](C)(C)[C@H]3Cc1ccc(cc1)Oc1c(OC)c(OC)cc3c1[C@@H](C2)[N+](C)(C)CC3`: the nuclear beta-catenin stimulation in assay [1] (at 10 µM) was 0.3% (inactive); in assay [1] (stimulation, at 2 µM), -0.1%. Also, the insulin secretion stimulation in assay [2] was 0.65% (inactive). In addition, in assay [3], the viability decrease is 13.2% (inactive). In addition, the tube area decrease in assay [4] was 3.3% (inactive). Also, in assay [5], the GLP1 secretion stimulation was 2.3% (inactive). Besides, the inhibition of viability in assay [6] is 7.8% (inactive). The viability decrease (inhibition) was 14% (inactive) in assay [7] and 6.2% (inactive) in assay [8].
`CCCCN(CCN(CCCC)C(=O)N1CCOCC1)C(=O)N1CCOCC1`: the nuclear beta-catenin stimulation was 1.4% (inactive) in assay [1] (at 10 µM) and 1% in assay [1] (stimulation, at 2 µM). In assay [2], the insulin secretion stimulation was 1.1% (inactive). Also, in assay [3], the viability decrease was -64.8% (inactive). Moreover, the tube area decrease in assay [4] was 17.8% (inactive). In addition, the GLP1 secretion stimulation in assay [5] was 0.9% (inactive). The inhibition of viability in assay [6] was 25.7% (inactive). Also, the viability decrease (inhibition) in assay [7] was 2.8% (inactive); in assay [8], 24.1% (inactive).
As for `NC(=O)COCCN1CCN(C(c2ccccc2)c2ccc(Cl)cc2)CC1` (stereo unspecified), the nuclear beta-catenin stimulation in assay [1] (at 10 µM) is -0.4% (inactive); in assay [1] (stimulation, at 2 µM), 1.4%. Besides, in assay [2], the insulin secretion stimulation was 1.7% (inactive). In addition, the viability decrease in assay [3] is -1.7% (inactive). The tube area decrease in assay [4] is 9.8% (inactive). Also, the GLP1 secretion stimulation in assay [5] was 2.2% (inactive). In assay [6], the inhibition of viability was 7.4% (inactive). Moreover, the results for the viability decrease (inhibition) in assay [7] and in assay [8] were -24.9% (inactive) and -5.9% (inactive), respectively.
Turning to `COc1ccccc1OCC1CNC(=O)O1` (stereo unspecified), the nuclear beta-catenin stimulation in assay [1] (at 10 µM) is -2% (inactive); in assay [1] (stimulation, at 2 µM), 0.2%. In assay [2], the insulin secretion stimulation is 0.9% (inactive). The viability decrease in assay [3] was -16.8% (inactive). Besides, the tube area decrease in assay [4] was -6.7% (inactive). The GLP1 secretion stimulation in assay [5] is -1.6% (inactive). The inhibition of viability in assay [6] is 4.4% (inactive). In addition, the viability decrease (inhibition) in assay [7] is 15.3% (inactive); in assay [8], -2.8% (inactive).
In the case of `CO[C@@]1(NC(=O)CSC[C@@H](N)C(=O)O)C(=O)N2C(C(=O)O)=C(CSc3nnnn3C)CS[C@@H]21`, the nuclear beta-catenin stimulation in assay [1] (at 10 µM) is 0.6% (inactive); in assay [1] (stimulation, at 2 µM), -1.7%. Also, the insulin secretion stimulation in assay [2] is 2.6% (inactive). Moreover, in assay [3], the viability decrease was 4.5% (inactive). Moreover, in assay [4], the tube area decrease was -11.8% (inactive). Besides, the GLP1 secretion stimulation in assay [5] was -0.5% (inactive). In addition, the inhibition of viability in assay [6] was -0.6% (inactive). For the same molecule, the viability decrease (inhibition) was -15.3% (inactive) in assay [7] and 3.1% (inactive) in assay [8].
`CCC(=O)O`: the nuclear beta-catenin stimulation is -0.6% (inactive) in assay [1] (at 10 µM) and 1.3% in assay [1] (stimulation, at 2 µM). The insulin secretion stimulation in assay [2] was 3.2% (inactive). Also, in assay [3], the viability decrease was -1.2% (inactive). In assay [4], the tube area decrease is -25.7% (inactive). Further, in assay [5], the GLP1 secretion stimulation was -3% (inactive). In assay [6], the inhibition of viability is 3.7% (inactive). Besides, the viability decrease (inhibition) in assay [7] was -0.5% (inactive); in assay [8], 3.7% (inactive).
With `Cc1cccc(C)c1NC(=O)CN(CC(=O)O)CC(=O)O`, the nuclear beta-catenin stimulation in assay [1] (at 10 µM) is 0.4% (inactive); in assay [1] (stimulation, at 2 µM), 0.2%. Also, the insulin secretion stimulation in assay [2] is -2.1% (inactive). Besides, in assay [3], the viability decrease is -0.05% (inactive). Further, in assay [4], the tube area decrease is -22.7% (inactive). Further, the GLP1 secretion stimulation in assay [5] is 1.6% (inactive). For the same molecule, the inhibition of viability in assay [6] is 2.2% (inactive). The viability decrease (inhibition) in assay [7] was 43.5% (inactive); in assay [8], 8.9% (inactive).
On to `O=C(CO)[C@@H](O)[C@H](O)[C@@H](O)C(=O)O`, for which the nuclear beta-catenin stimulation in assay [1] (at 10 µM) is -2.6% (inactive); in assay [1] (stimulation, at 2 µM), -0.9%. The insulin secretion stimulation in assay [2] is 0.7% (inactive). In addition, the viability decrease in assay [3] was -2.4% (inactive). For the same molecule, the tube area decrease in assay [4] was -0.1% (inactive). In addition, the GLP1 secretion stimulation in assay [5] was -5.4% (inactive). In assay [6], the inhibition of viability was 2.2% (inactive). Moreover, the viability decrease (inhibition) in assay [7] was 0.3% (inactive); in assay [8], -3.1% (inactive).
Consider `COc1cc2c(cc1OC)CN(C(=O)[C@H](C)N[C@@H](CCc1ccccc1)C(=O)O)[C@H](C(=O)O)C2`, for which the nuclear beta-catenin stimulation in assay [1] (at 10 µM) was -0.2% (inactive); in assay [1] (stimulation, at 2 µM), -2.5%. Besides, the insulin secretion stimulation in assay [2] was 0.4% (inactive). Also, the viability decrease in assay [3] was -9.2% (inactive). In addition, the tube area decrease in assay [4] was 14.8% (inactive). Further, the GLP1 secretion stimulation in assay [5] was -1.8% (inactive). Further, the inhibition of viability in assay [6] was 7.6% (inactive). The viability decrease (inhibition) in assay [7] is -3.9% (inactive); in assay [8], -16.7% (inactive).
As for `CC1(C)O[C@@H]2C[C@H]3[C@@H]4CCC5=CC(=O)C=C[C@]5(C)[C@@H]4[C@@H](O)C[C@]3(C)[C@]2(C(=O)CO)O1`, the nuclear beta-catenin stimulation in assay [1] (at 10 µM) is 0.6% (inactive); in assay [1] (stimulation, at 2 µM), 1.2%. In addition, the insulin secretion stimulation in assay [2] was -1% (inactive). The viability decrease in assay [3] was -46.1% (inactive). Moreover, the tube area decrease in assay [4] is 4.9% (inactive). In addition, the GLP1 secretion stimulation in assay [5] was 1.2% (inactive). Also, the inhibition of viability in assay [6] was -6.5% (inactive). The viability decrease (inhibition) is -17.7% (inactive) in assay [7] and -7.4% (inactive) in assay [8].
Consider `Cc1ccc2c(n1)Oc1ccc(C(C)C(=O)OCC(=O)N(C)C)cc1C2` (stereo unspecified), for which the nuclear beta-catenin stimulation was 0.6% (inactive) in assay [1] (at 10 µM) and -2.8% in assay [1] (stimulation, at 2 µM). Further, the insulin secretion stimulation in assay [2] is 1.8% (inactive). Moreover, the viability decrease in assay [3] is 28.6% (inactive). Further, the tube area decrease in assay [4] was -10% (inactive). Moreover, the GLP1 secretion stimulation in assay [5] was 3.6% (inactive). In assay [6], the inhibition of viability is 20.4% (inactive). In addition, the viability decrease (inhibition) was -3.8% (inactive) in assay [7] and -1.1% (inactive) in assay [8].
